# Bioassay records: PubChem BioAssay, National Center for Advancing Translational Sciences (NCATS)
# TDP1 cell noCPT: qHTS for Inhibitors of human tyrosyl-DNA phosphodiesterase 1 (TDP1): qHTS in cells in absence of CPT. DT40 Tdp1-/- hTDP1 cells, no CPT, ATP luminescence, 48 h. AID 686978, 2013. Potency, µM (doses to about 46.2 µM), for inactives: at the highest dose activity change, negative = growth inhibition, actives largely listed as inhibitors. actives 15% (n = 420,000); further: potency means the concentration at half of the fitted maximal effect; nearly all actives have a fitted effect of over 55% in size
#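 Camptothecin absent (DMSO only). Human TDP1-complemented DT40 knockout cells, 400 cells/well, 37 °C for minimum 48 hr; ATP measured via CellTiter-Glo, 30 min dark incubation, luminescence.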
# HT1080 IDH1KD tx: qHTS for induction of synthetic lethality in tumor cells producing 2HG: qHTS for the HT-1080-IDH1KD cell line; Potency, µM (highest dose often 46.1 µM), for inactives: at the top dose activity, negative = toxicity, actives largely listed as cytotoxic; actives 2% (n = 360,000); AID 686971, 2013; HT-1080 IDH1 knockdown viability, ATP luminescence, 48 h;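 further: potency means the concentration at half of the fitted maximal effect; 0% = DMSO wells and -100% = cell-free medium wells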
#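 IDH1KD HT-1080 cells, 750/well, RPMI + 5% FBS; compound pinned after 2 h settling; 48 h, 37 °C; CellTiter-Glo luminescence; % activity normalised to DMSO and no-cell wells; curves fitted, classed by r2 and efficacy.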
# HT1080-NT tox: qHTS for induction of synthetic lethality in tumor cells producing 2HG: qHTS for the HT-1080-NT fibrosarcoma cell line. HT-1080-NT fibrosarcoma viability, CellTiter-Glo ATP luminescence, 48 h. Potency, µM (highest dose often 46.1 µM), for the others: top-dose activity, negative = less viability, most hits filed as cytotoxic. actives 1.6% (n = 360,000). AID 686970, 2013;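 further: NT is the 2HG producing partner of a matched IDH1 knockdown line; potency means the concentration at half of the fitted maximal effect; 0% = DMSO-treated cells and -100% = media-only wells without cells; nearly all actives have a fitted effect of over 55% in size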
#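 Toxicity toward the 2HG-producing NT line was scored as %Activity, normalised to DMSO and no-cell wells, from CellTiter-Glo luminescence after 48 hours' treatment.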
# ALOX12 inh: Primary qHTS assay for inhibitors of human arachidonate 12S-lipoxygenase (ALOX12): Round 2 | purified 12hLO, xylenol orange hydroperoxide absorbance | Potency, µM (doses to about 108 µM), inactives show at the highest dose activity change, negative = inhibition, actives largely listed as inhibitors | actives 1.1% (n = 580,000); further: potency means the concentration at half of the fitted maximal effect
# Target sequence (P18054 whole entry, looked up): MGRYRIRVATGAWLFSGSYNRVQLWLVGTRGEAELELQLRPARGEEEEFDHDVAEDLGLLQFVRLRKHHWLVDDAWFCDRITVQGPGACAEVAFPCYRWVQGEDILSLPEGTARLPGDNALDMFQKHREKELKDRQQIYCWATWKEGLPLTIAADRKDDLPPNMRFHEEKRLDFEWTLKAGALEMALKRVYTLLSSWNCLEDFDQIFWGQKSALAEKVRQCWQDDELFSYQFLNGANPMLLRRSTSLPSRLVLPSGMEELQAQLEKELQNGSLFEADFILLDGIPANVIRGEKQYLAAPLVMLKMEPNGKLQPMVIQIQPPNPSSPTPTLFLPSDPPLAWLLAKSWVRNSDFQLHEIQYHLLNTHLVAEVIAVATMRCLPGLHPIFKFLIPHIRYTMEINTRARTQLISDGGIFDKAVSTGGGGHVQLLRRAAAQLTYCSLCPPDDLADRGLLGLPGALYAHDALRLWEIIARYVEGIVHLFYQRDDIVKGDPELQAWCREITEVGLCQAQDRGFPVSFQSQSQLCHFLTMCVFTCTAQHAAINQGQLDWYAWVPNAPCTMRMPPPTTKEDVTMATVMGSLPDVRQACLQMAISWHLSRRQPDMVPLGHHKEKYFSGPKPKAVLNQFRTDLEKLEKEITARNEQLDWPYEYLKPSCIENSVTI
#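 Purified human 12hLO at 150 nM in 25 mM Hepes, 0.01% Triton X-100, pH 7.0, preincubated 15 min at room temperature with compound. Reaction started with 40 uM arachidonic acid, 30 min at room temperature. Hydroperoxide measured by Fe-xylenol orange, 573/405 nm absorbance ratio.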
# IL-1B inflam inh: qHTS for Inhibitors of Inflammasome Signaling: IL-1-beta AlphaLISA Primary Screen; activity change, % at 57.5 µM; THP-1 LPS/ATP IL-1B secretion, AlphaLISA, 16 h; active compounds read low; actives 4.7% (n = 360,000); in the data active means activity change below about -50%; inconclusive means mostly about -30% to -49%
#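 THP-1 cells pretreated 1 hr with compounds (up to 57.5 uM final), then stimulated with LPS (250 ng/mL final) plus ATP (1.25 mM final); secreted IL-1B measured by AlphaLISA after 16 hr, decreased signal indicating inhibition.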
# TDP1 cell CPT: qHTS for Inhibitors of human tyrosyl-DNA phosphodiesterase 1 (TDP1): qHTS in cells in presence of CPT | Potency, µM (top dose mostly 46.2 µM), for the others: at the top dose activity change, negative = growth inhibition, usual class: inhibitors | actives 12% (n = 420,000) | AID 686979, 2013 | chicken DT40 Tdp1-/-;hTDP1 cells + 20 nM CPT, ATP luminescence, 48 h; further: potency means the concentration at half of the fitted maximal effect; nearly all actives have a fitted effect of over 55% in size
#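 Chicken DT40 Tdp1-/- cells stably complemented with human TDP1 were seeded at 400 cells/well in medium containing 20 nM camptothecin, exposed to pin-transferred compounds, and grown at 37 °C for at least 48 hr. Viability was read as ATP luminescence.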
# * hit, by the source's call; i = inactive; u = inconclusive; x = not tested or not shown; [ ] = remark or other dose. The sample as a whole holds a higher share of hits than the screen did. Unless noted, the call rests on the fitted dose curve; in most records, active means well fitted curve in the direction sought with a large enough effect; inconclusive means small, poorly fitted or top-dose-only effect, or another doubt; inactive means no such curve, though single readings can be large; an effect the other way counts as inactive or inconclusive. Unless noted, on the % scale 0 is the no-effect control and ±100 the full control effect.
SMILES,TDP1 cell noCPT,HT1080 IDH1KD tx,HT1080-NT tox,ALOX12 inh,IL-1B inflam inh,TDP1 cell CPT
CC(=O)Oc1ccc(N2C(=O)c3cccc4c([N+](=O)[O-])ccc(c34)C2=O)cc1,5.8µM*,-11%,-4%,u,u,3.7µM*
COc1ccc(C(=O)O)cc1N1C(=O)Nc2ccccc2N1O,-23%,0%,1%,45µM*,6,-8%
N#Cc1c(N)nc2c(c1-c1ccc(Cl)cc1)CCCC2,x,x,x,4%,x,x
Cc1nnc([C@@H]2CC(F)(F)CN2C(=O)c2ccc3c(c2)OCO3)o1,x,x,x,35%,x,x
CC1=C(C(=O)OC(C)C)C(c2ccccc2C)N2C(CC(=O)NC3CC3)=CSC2=N1 (configuration not stated),x,x,x,54%,x,x
COc1ccc(-n2cc(-c3ccc(Cl)cc3)[nH]c2=S)cc1,2%,-10%,8%,-28%,4,-10%
Cc1c(C(=O)NCc2ccccc2CN2CCCC2)oc2ccc(F)cc12,u,-18%,8%[9.24 µM],251%,-1,21µM*
CCCCCc1ccnc(CC(=O)c2ccc(OC)cc2)c1,8.2µM*,-5%,-16%,u,-19,8.2µM*
Cc1csc(-c2nc3ccccc3n2C(C)c2nc3ccccc3[nH]2)c1 (configuration not stated),u,-6%,-20%,-28%,-6,u
COc1ccc(C(=O)Nc2ccccc2-c2nnn(CC(=O)N3CCOCC3)n2)cc1,u,1%,2%,-1%,0,-27%
COCC1CCN(C(=O)CC(c2ccccc2)c2ccccc2C)CC1 (configuration not stated),x,x,x,10%,x,x
Cc1cc2nnn(-c3nnc(-c4ccccc4)c4ccccc34)c2cc1C,u,17%,22%,0%,9,26µM*
Oc1ccc(-c2csc(-c3c[nH]c4ccccc34)n2)c(O)c1,u,u,u,-24%,-17,u
CCCCN(C)CCNC(=O)Cn1ncc2c3ccccc3n(CCC)c2c1=O,u,x,x,-22%,x,23µM*
Cc1cn2nc(C(=O)N3CCC(NC(=O)C4(c5ccccc5)CC4)CC3)cc2c(=O)[nH]1,x,x,x,42%,x,x
O=C1Nc2ccccc2CNC12CCN(Cc1ccc(C(F)(F)F)cc1)CC2,x,x,x,0%[6.33 µM],x,x
COc1ccc(CNn2c(C)nc3ccccc3c2=O)cc1,u,u,-27%,20%,0,-27%
CC1COCC(C)N1C1=C(Cl)C(=O)c2ccccc2C1=O (configuration not stated),1.5µM*,18µM*,-26%,u,u,0.65µM*
COc1ccc(Nc2nc(Nc3ccc(OC)cc3OC)nc(N3CCOCC3)n2)c(OC)c1,13µM*,x,x,-18%,x,15µM*
O=C(Nc1c(NC2CCCC2)c2ccccc2oc1=O)C1CC1,x,x,x,13%,x,x
